Experimental data published in the supplement of paper PMC9023506.
Where a name gives a salt, the structure may show the parent alone.

These molecules were tested on Danio rerio larvae (5 dpf) (assay: habituation to 1-s acoustic pulses, difference vs DMSO (percentage points (treated minus DMSO)); higher = more of the behaviour than the DMSO vehicle control). Settings: 10 µM; exposure time: 3 h pre-incubation + 3 h imaging.
Method: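 5-dpf wild-type zebrafish larvae were imaged in 96-well plates. They were treated with 190 Tocris FDA-approved drugs at 10 µM (1 µl/ml DMSO) for 3 h before and 3 h during imaging at 28.5 °C, 48 larvae per drug. Automated image analysis gave % time moving and optomotor responses. Values are drug group mean minus DMSO vehicle mean (n=844), in percentage points, for 10 behaviours.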

How did the “habituation to 1-s acoustic pulses” value turn out when `C[C@H](Cc1cc2c(c(C(N)=O)c1)N(CCCO)CC2)NCCOc1ccccc1OCC(F)(F)F` [Silodosin] was run?
The value was 7.97.

Which “habituation to 1-s acoustic pulses” value does the source give for `Cc1cc(C2CCCCC2)n(O)c(=O)c1` [Ciclopirox] here?
The value was 0.443.

How did the “habituation to 1-s acoustic pulses” value turn out when `Cc1ccsc1C(=CCCN1CCC[C@@H](C(=O)O)C1)c1sccc1C` [Tiagabine hydrochloride] was run?
Its value is 6.27.

With `CCOC(=O)N1CCC(=C2c3ccc(Cl)cc3CCc3cccnc32)CC1` [Loratidine] as the molecule, how does the “habituation to 1-s acoustic pulses” value read?
Its value is -7.1.

How did the “habituation to 1-s acoustic pulses” value turn out when `CO[C@H]1/C=C/O[C@@]2(C)Oc3c(C)c(O)c4c(O)c(c5c(nc6cc(C)ccn65)c4c3C2=O)NC(=O)/C(C)=C\C=C\[C@H](C)[C@H](O)[C@@H](C)[C@@H](O)[C@@H](C)[C@H](OC(C)=O)[C@@H]1C` [Rifaximin] was run?
The value was -3.04.

For `CCC(C)(C)C(=O)O[C@H]1C[C@@H](C)C=C2C=C[C@H](C)[C@H](CC[C@@H]3C[C@@H](O)CC(=O)O3)[C@H]21` [Simvastatin], which “habituation to 1-s acoustic pulses” value is on record?
Its value is -1.13.

Which “habituation to 1-s acoustic pulses” value does the source give for `CCOc1cc(CC(=O)N[C@@H](CC(C)C)c2ccccc2N2CCCCC2)ccc1C(=O)O` [Repaglinide] here?
Its value is -8.43.

How did the “habituation to 1-s acoustic pulses” value turn out when `Cc1cn([C@H]2C=C[C@@H](CO)O2)c(=O)[nH]c1=O` [Stavudine] was run?
Its value is -0.918.

`OC(CNCC(O)C1CCc2cc(F)ccc2O1)C1CCc2cc(F)ccc2O1` (stereo not given) [Nebivolol hydrochloride] was tested. Which “habituation to 1-s acoustic pulses” value did it give?
Its value is -9.34.

With `CC(C)(C)NC(=O)[C@@H]1C[C@@H]2CCCC[C@@H]2CN1C[C@@H](O)[C@H](Cc1ccccc1)NC(=O)[C@H](CC(N)=O)NC(=O)c1ccc2ccccc2n1` [Saquinavir mesylate] as the molecule, how does the “habituation to 1-s acoustic pulses” value read?
The value was -0.0249.

How did the “habituation to 1-s acoustic pulses” value turn out when `C#CCN[C@@H]1CCc2ccccc21` [Rasagiline mesylate] was run?
The value was 2.65.

`CCCc1nc2c(C)cc(-c3nc4ccccc4n3C)cc2n1Cc1ccc(-c2ccccc2C(=O)O)cc1` [Telmisartan] was tested. Which “habituation to 1-s acoustic pulses” value did it give?
The value was -0.195.

Which “habituation to 1-s acoustic pulses” value does the source give for `COc1cc2nc(N3CCN(C(=O)c4ccco4)CC3)nc(N)c2cc1OC` [Prazosin hydrochloride] here?
The value was 0.4.

`COc1ccc([C@@H]2Sc3ccccc3N(CCN(C)C)C(=O)[C@@H]2OC(C)=O)cc1` [Diltiazem hydrochloride] was tested. Which “habituation to 1-s acoustic pulses” value did it give?
The value was -0.578.

With `CN1CCN2c3ncccc3Cc3ccccc3C2C1` (stereo not given) [Mirtazapine] as the molecule, how does the “habituation to 1-s acoustic pulses” value read?
The value was -2.79.

`NC(=O)c1ncn([C@@H]2O[C@H](CO)[C@@H](O)[C@H]2O)n1` [Ribavirin] was tested. Which “habituation to 1-s acoustic pulses” value did it give?
Its value is -1.17.

With `Clc1ccc(COC(Cn2ccnc2)c2ccc(Cl)cc2Cl)c(Cl)c1` (stereo not given) [Miconazole nitrate] as the molecule, how does the “habituation to 1-s acoustic pulses” value read?
Its value is -15.5.

With `C[C@]12CC[C@@H]3c4ccc(O)cc4C[C@@H](CCCCCCCCC[S+]([O-])CCCC(F)(F)C(F)(F)F)[C@H]3[C@@H]1CC[C@@H]2O` (stereo not given in full) as the molecule, how does the “habituation to 1-s acoustic pulses” value read?
The value was -2.82.

With `CCCc1nn(C)c2c(=O)[nH]c(-c3cc(S(=O)(=O)N4CCN(C)CC4)ccc3OCC)nc12` [Sildenafil citrate] as the molecule, how does the “habituation to 1-s acoustic pulses” value read?
Its value is -2.79.

How did the “habituation to 1-s acoustic pulses” value turn out when `CCc1c2c(nc3ccc(OC(=O)N4CCC(N5CCCCC5)CC4)cc13)-c1cc3c(c(=O)n1C2)COC(=O)[C@]3(O)CC` was run?
The value was 10.3.

Which “habituation to 1-s acoustic pulses” value does the source give for `N[C@@H]1[C@H]2CN(c3nc4c(cc3F)c(=O)c(C(=O)O)cn4-c3ccc(F)cc3F)C[C@@H]12` [Trovafloxacin mesylate] here?
The value was -3.6.

Which “habituation to 1-s acoustic pulses” value does the source give for `C[C@]12CCC(=O)C=C1CC[C@@H]1[C@@H]2[C@@H](O)C[C@@]2(C)[C@H]1CC[C@]2(O)C(=O)CO` [Hydrocortisone] here?
The value was 2.73.

How did the “habituation to 1-s acoustic pulses” value turn out when `CCN(Cc1ccncc1)C(=O)C(CO)c1ccccc1` (stereo not given) [Tropicamide] was run?
The value was -1.73.

For `CCCCCCCCc1ccc(CCC(N)(CO)CO)cc1`, which “habituation to 1-s acoustic pulses” value is on record?
The value was 3.87.

How did the “habituation to 1-s acoustic pulses” value turn out when `CC(C)Nc1cccnc1N1CCN(C(=O)c2cc3cc(NS(C)(=O)=O)ccc3[nH]2)CC1` [Delavirdine mesylate] was run?
The value was -7.61.

How did the “habituation to 1-s acoustic pulses” value turn out when `COC(=O)C1=C(C)NC(C)=C(C(=O)OC(C)C)C1c1cccc2nonc12` (stereo not given) [Isradipine] was run?
The value was -13.5.

Which “habituation to 1-s acoustic pulses” value does the source give for `CCOC(=O)C1=C(C)NC(C)=C(C(=O)OC)C1c1cccc(Cl)c1Cl` (stereo not given) [Felodipine] here?
Its value is -11.1.

With `Nc1cccc2c1CN(C1CCC(=O)NC1=O)C2=O` (stereo not given) [Lenalidomide] as the molecule, how does the “habituation to 1-s acoustic pulses” value read?
Its value is -1.09.

Which “habituation to 1-s acoustic pulses” value does the source give for `Cn1cnc([N+](=O)[O-])c1Sc1ncnc2[nH]cnc12` [Azathioprine] here?
The value was -2.96.

Which “habituation to 1-s acoustic pulses” value does the source give for `CC[C@H](C)C(=O)O[C@H]1C[C@@H](C)C=C2C=C[C@H](C)[C@H](CC[C@@H]3C[C@@H](O)CC(=O)O3)[C@H]21` [Lovastatin] here?
The value was -1.04.

With `O=C(O)C[C@H](O)C[C@H](O)/C=C/c1c(C2CC2)nc2ccccc2c1-c1ccc(F)cc1` [Pitavastatin calcium] as the molecule, how does the “habituation to 1-s acoustic pulses” value read?
Its value is -6.74.

With `CN1CCN(CCCN2c3ccccc3Sc3ccc(Cl)cc32)CC1` [Prochlorperazine dimaleate] as the molecule, how does the “habituation to 1-s acoustic pulses” value read?
Its value is -7.34.

`CCCCNc1cc(C(=O)O)cc(S(N)(=O)=O)c1Oc1ccccc1` [Bumetanide] was tested. Which “habituation to 1-s acoustic pulses” value did it give?
The value was -0.875.

How did the “habituation to 1-s acoustic pulses” value turn out when `Cc1ccc(NC(=O)c2ccc(CN3CCN(C)CC3)cc2)cc1Nc1nccc(-c2cccnc2)n1` [Imatinib mesylate] was run?
Its value is 3.16.

How did the “habituation to 1-s acoustic pulses” value turn out when `CCCCCCCN(CC)CCCC(O)c1ccc(NS(C)(=O)=O)cc1` (stereo not given) [Ibutilide hemifumarate] was run?
Its value is 2.78.

Which “habituation to 1-s acoustic pulses” value does the source give for `CCN(CC)CCNC(=O)c1c(C)[nH]c(/C=C2\C(=O)Nc3ccc(F)cc32)c1C` [Sunitinib malate] here?
Its value is 4.25.

Which “habituation to 1-s acoustic pulses” value does the source give for `CCCc1nc(C(C)(C)O)c(C(=O)O)n1Cc1ccc(-c2ccccc2-c2nnn[nH]2)cc1` [Olmesartan] here?
The value was 3.67.

For `Cc1nnc(C(C)C)n1C1C[C@H]2CC[C@@H](C1)N2CC[C@H](NC(=O)C1CCC(F)(F)CC1)c1ccccc1` (stereo in doubt) [Maraviroc], which “habituation to 1-s acoustic pulses” value is on record?
Its value is 2.48.

Which “habituation to 1-s acoustic pulses” value does the source give for `Nc1nc2c(ncn2COCCO)c(=O)[nH]1` [Acyclovir] here?
The value was 1.89.

With `CC(C)C(=O)Nc1ccc([N+](=O)[O-])c(C(F)(F)F)c1` [Flutamide] as the molecule, how does the “habituation to 1-s acoustic pulses” value read?
The value was -15.5.
